Some test systems named below: RPMI-8226 leukemia; OVCAR-8 ovarian; OVCAR-5 ovarian; IGROV1 ovarian; OVCAR-3 ovarian; HS 578T breast; NCI/ADR-RES ovarian; T-47D breast; OVCAR-4 ovarian; SK-OV-3 ovarian.
What all share (experiment): NCI-60 one-dose screen, 48 h (100 = growth as untreated, 0 = no growth, -100 = all killed)
What all share (conditions): 10 µM unless noted

Each structure is given as a SMILES string. The panel holds about 83,000 compounds, 20% with a hit somewhere; the sample as a whole holds those more often.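 Single-concentration screen, 48 h exposure, 96-well plates. Endpoint: percent growth. Below 10 = active.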 A number with no mark means an inactive call. Active and inactive are the calls of the source.

With `COc1cc(/C=C2\CN(S(=O)(=O)c3ccccc3)C/C(=C\c3cc(CN4CCCC4)c(O)c(OC)c3)C2=O)cc(CN2CCCC2)c1O`, the growth was -13.3% (active) in the test on RPMI-8226 leukemia; 19.2% in the test on OVCAR-8 ovarian; -9.14% (active) in the test on OVCAR-5 ovarian; -27.6% (active) in the test on IGROV1 ovarian; 11.1% in the test on OVCAR-3 ovarian; 33.6% with HS 578T breast. The growth in the test on NCI/ADR-RES ovarian is 92.7%; with T-47D breast, 32.3%.
Consider `Cc1ccc(S(=O)c2ccc([N+](=O)[O-])c3nonc23)cc1` (stereo unspecified), for which the growth in the test on RPMI-8226 leukemia is 91.3%; with OVCAR-8 ovarian, 99.7%; with OVCAR-4 ovarian it was 101%; with SK-OV-3 ovarian, 112%; in the test on IGROV1 ovarian, 104%; in the test with OVCAR-3 ovarian, 94.5%. For the same compound, the growth in the test with HS 578T breast was 96.5%; in the test with NCI/ADR-RES ovarian, 114%; in the test with T-47D breast, 59.1%.
With `COc1ccccc1N1CCN(C(CNS(=O)(=O)c2ccc(Cl)cc2)c2cccnc2)CC1` (stereo unspecified), the growth in the test with RPMI-8226 leukemia is 27.5%; with OVCAR-8 ovarian, 100%; in the test with OVCAR-5 ovarian, 113%; in the test on SK-OV-3 ovarian, 108%; in the test with OVCAR-3 ovarian, 75.4%; with HS 578T breast it was 88.3%. Also, the growth with NCI/ADR-RES ovarian is 93.9%; with T-47D breast, 102%.
On to `NC(=O)CSc1nc(-c2ccc(F)cc2)cc(-c2ccco2)n1`, for which the growth is 98.5% with RPMI-8226 leukemia; 98.1% with OVCAR-8 ovarian; 100% in the test with OVCAR-4 ovarian; 102% in the test on SK-OV-3 ovarian; 94% with IGROV1 ovarian; 111% with OVCAR-3 ovarian. Further, the growth is 115% in the test with HS 578T breast, 105% with NCI/ADR-RES ovarian and 64.1% with T-47D breast.
`COC(=O)c1cc2c(n1Cc1ccccc1)-c1oncc1CCC2`: the growth in the test on RPMI-8226 leukemia is 49.8%; in the test on OVCAR-8 ovarian, 76.7%; with OVCAR-5 ovarian it was 87.8%; in the test on SK-OV-3 ovarian, 93.7%; in the test on OVCAR-3 ovarian, 65.2%; in the test on HS 578T breast it was 78.2%. The growth was 40.3% in the test with NCI/ADR-RES ovarian and 74.9% in the test with T-47D breast.
For the compound `Oc1[nH]c2ccccc2c1N=Nc1nnc2n1N=C(c1ccccc1)CS2`, the growth is 92.8% in the test with RPMI-8226 leukemia; 59.1% in the test with OVCAR-8 ovarian; 59.6% in the test with OVCAR-4 ovarian; 89.8% in the test on SK-OV-3 ovarian; 97.5% in the test with IGROV1 ovarian; 88.4% with OVCAR-3 ovarian. For the same compound, the values for the growth in the test on HS 578T breast, in the test with NCI/ADR-RES ovarian and with T-47D breast were 72%, 105% and 64.3%, respectively.
On to `COc1ccc(C2Nc3nc(OC)n(C)c(=O)c3N=C3c4ccccc4C(=O)C32)cc1` (stereo unspecified), for which the growth with RPMI-8226 leukemia is 92.1%; with OVCAR-8 ovarian it was 103%; in the test on OVCAR-4 ovarian it was 88.5%; with SK-OV-3 ovarian, 109%; in the test with IGROV1 ovarian it was 140%; with OVCAR-3 ovarian it was 94.6%. Moreover, the growth is 100% with HS 578T breast, 97.6% in the test with NCI/ADR-RES ovarian and 101% in the test on T-47D breast.
Take `COc1cc(/C=C/C(=O)c2c(C)nc3ccccc3c2/C=C/c2ccccc2)cc(OC)c1OC`: the growth in the test with RPMI-8226 leukemia is -27.3% (active); in the test with OVCAR-8 ovarian it was 11.6%; with OVCAR-4 ovarian, 40.8%; in the test on SK-OV-3 ovarian it was 59.3%; in the test on IGROV1 ovarian, 2.87% (active); with OVCAR-3 ovarian, -35.9% (active). The values for the growth in the test with HS 578T breast, with NCI/ADR-RES ovarian and in the test on T-47D breast were 24.7%, 8.09% (active) and 13.3%, respectively.
`COc1ccc(C(=O)Nc2ccc3nc(N4CCCCC4)cc(C)c3c2)cc1OC`: the growth was 61.8% with RPMI-8226 leukemia; 94.1% with OVCAR-8 ovarian; 89.1% with OVCAR-5 ovarian; 114% with SK-OV-3 ovarian; 77.9% in the test with HS 578T breast; 98.3% in the test on NCI/ADR-RES ovarian. The growth with T-47D breast is 94.8%.
As to `CC[C@@H](C)[C@H](NC(=O)Cn1cc(CNC(=O)[C@@H](NC(=O)OCc2ccccc2)C(C)C)nn1)C(=O)O`, the growth was 106% in the test with RPMI-8226 leukemia; 96.2% with OVCAR-8 ovarian; 111% in the test with OVCAR-4 ovarian; 109% in the test with SK-OV-3 ovarian; 113% in the test with IGROV1 ovarian; 119% in the test with OVCAR-3 ovarian. Moreover, the growth in the test with HS 578T breast is 104%; with NCI/ADR-RES ovarian, 105%; in the test on T-47D breast, 116%.
For `COc1ccc(C2C3=C(COC3=O)N(CCO)c3cc4c(cc32)CCC4)cc1` (stereo unspecified), the growth in the test with RPMI-8226 leukemia was 86.8%; in the test with OVCAR-8 ovarian it was 58.4%; with OVCAR-4 ovarian it was 75.9%; with SK-OV-3 ovarian it was 57.3%; in the test with OVCAR-3 ovarian, 0.832% (active); with HS 578T breast, 69.7%. In addition, the growth with NCI/ADR-RES ovarian was 65.3%; with T-47D breast, 31.5%.
As to `NC1(N2SC(S)=C3CCCC=C32)CCCCC1`, the growth with RPMI-8226 leukemia is 95.8%; with OVCAR-8 ovarian, 107%; in the test with OVCAR-4 ovarian, 107%; in the test with SK-OV-3 ovarian, 100%; with IGROV1 ovarian, 93.6%; in the test on OVCAR-3 ovarian it was 107%. Also, the growth with HS 578T breast is 103%; in the test on NCI/ADR-RES ovarian, 104%; in the test with T-47D breast it was 84.5%.
Consider `Cn1cc(-c2ccc3ncc(-c4ccc(CC(=O)Nc5cc(C(C)(C)C)no5)cc4)nc3c2)cn1`, for which the growth with RPMI-8226 leukemia was 32.3%; in the test on OVCAR-8 ovarian it was 37%; with OVCAR-4 ovarian it was 31.9%; with IGROV1 ovarian, 19.3%; in the test on OVCAR-3 ovarian, 49.3%; with HS 578T breast, 25.9%. The growth is 43.7% in the test on NCI/ADR-RES ovarian and 25.5% in the test on T-47D breast.
`CNCCNc1nc2ccccc2c2c(=O)c3cccc(C)c3sc12`: the growth with RPMI-8226 leukemia is -30.5% (active); in the test with OVCAR-8 ovarian, 37.4%; with OVCAR-4 ovarian it was 29.4%; with IGROV1 ovarian, 18.1%; in the test on OVCAR-3 ovarian, 47.7%; in the test on HS 578T breast, 61.6%. In addition, the growth in the test with NCI/ADR-RES ovarian was 44.6%; with T-47D breast, 49.3%.
As for `CCCC(=O)CC(C)=O.CCCC(=O)CC(C)=O.[Cu]`, the growth was 102% in the test on RPMI-8226 leukemia; 93.1% with OVCAR-8 ovarian; 113% with OVCAR-4 ovarian; 77.3% in the test on SK-OV-3 ovarian; 103% in the test on IGROV1 ovarian; 110% in the test on HS 578T breast. Further, the growth in the test with NCI/ADR-RES ovarian is 101%; with T-47D breast, 77.1%.

Source of the values: PubChem BioAssay (NCI).
